# Where “and” joins values, the source holds several entries; their conditions need not be identical. Equal entries are not always repeated. Records with an inconclusive call do not appear. Where a call stands in place of a potency, no number is given. A number with no mark means an inactive call. Calls of active or inactive are those of the source. Calls come from the whole dose curve; as a rule, active = well fitted cell-killing curve with a large enough effect; inconclusive = small, poorly fitted or top-dose-only effect, or effect the other way; inactive = no such curve, though single readings can be large or run the other way.
# Legend:
# [1] = Viability qHTS for spleen associated tyrosine kinase inhibitor (SYKi) naive MV4-11 cells (AID 1963823); note: nearly all actives have a fitted effect of over 40% in size
# Outline: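 Seeding of 500 SYKi-naive MV4-11 cells per well onto pre-dispensed compounds preceded a 72 hr incubation at 37 C. Luminescent CellTiter-Glo signal, read after 10 min at room temperature, reflected viable cells.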
# [2] = Viability qHTS for spleen associated tyrosine kinase inhibitor (SYKi) drug resistant MV4-11 cells (AID 1963824); note: nearly all actives have a fitted effect of over 35% in size
# Outline: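 SYK-inhibitor-resistant MV4-11 AML cells were seeded at 500 per well onto compound and cultured 72 hours (37 °C, 5% CO2). CellTiter-Glo was then added, and after 10 min at room temperature, luminescence gave viability.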
# Potency is the fitted concentration of half-maximal effect.
SMILES,Potency [1],Potency [2],viability (% of control) [1],"viability, % of control [2]"
CC12CC(O)C(O)C=C1c1cc(O)cc(O)c1C(=O)O2 (stereo not given),inactive,inactive,,
CC(C)C1=CCC(C)(O)C(OC2OC(CO)C(O)C(O)C2O)C1 (stereo not given),inactive,inactive,,
COc1cc(C(C)=O)ccc1O[C@@H]1O[C@H](CO)[C@@H](O)[C@H](O)[C@H]1O,inactive,inactive,,
COc1cc(N2CCC(O)CC2)ccc1Nc1nc(Nc2ccccc2S(=O)(=O)C(C)C)c2[nH]cnc2n1,1.3 µM (active),2.06 µM (active),,
O=C1Nc2ccc(O)cc2O[C@H]1O[C@@H]1O[C@H](CO)[C@@H](O)[C@H](O)[C@H]1O,inactive,inactive,,
O=C(O)c1ccnc2cc(-c3nc4ccccc4n3CCN3CCCCC3)sc12,inactive,inactive,,
CC1(CO)CC(O)C2(C)CCC3(C)C(=CCC4C5(C=O)CCC(OC6OC(C(=O)O)C(O)C(O)C6OC6OC(C(=O)O)C(O)C(O)C6O)C(C)(C)C5CCC43C)C2C1 (stereo not given),,,87.7% [at 9.25 µM],98.3% [at 9.25 µM]
C=C1C(=O)OC2CC(C)=C(C(C)CCCO[C@@H]3O[C@H](CO)[C@@H](O)[C@H](O)[C@H]3O)C(O)C12 (stereo not given in full),inactive,inactive,,
CC(C)CC1NC(=O)C(C)NC(=O)C(CC(C)C)OC(=O)CCCNC1=O (stereo not given),inactive,inactive,,
CCCCCCOC(=O)NC(=N)c1ccc(NCc2nc3cc(C(=O)N(CCC(=O)OCC)c4ccccn4)ccc3n2C)cc1,2.35 µM (active),1.48 µM (active),,
CC(C)C(N)C(=O)OCCOCn1cnc2c(=O)[nH]c(N)nc21 (stereo not given),inactive,inactive,,
CCN(CC)C(=O)c1ccc(Nc2nc(OCC3CCCCC3)c3[nH]cnc3n2)cc1,1.03 µM (active),1.46 µM (active),,
O=C1NC(=O)c2cc(Nc3ccc(F)cc3)c(Nc3ccc(F)cc3)cc21,2.91 µM (active),1.03 µM (active),,
C=C1C(=O)O[C@@H]2/C=C(\C)CC/C=C(\C)CC[C@@H]12,7.31 µM (active),2.59 µM (active),,
CC/C=C\CC1C(=O)CCC1CC(=O)OC (stereo not given),inactive,inactive,,
C[C@@H]1O[C@@H](O[C@H]2[C@@H](OC(=O)[C@]34CCC(C)(C)CC3C3=CCC5[C@@]6(C)C[C@H](O)[C@H](O[C@@H]7O[C@H](C(=O)O)[C@@H](O)[C@H](O)[C@H]7O)[C@@](C)(C(=O)O)C6CC[C@@]5(C)[C@]3(C)CC4)OC[C@H](O)[C@@H]2O)[C@H](O)[C@H](O)[C@H]1O[C@@H]1OC[C@@H](O)[C@H](O)[C@H]1O (stereo not given in full),,,77.1% [at 9.25 µM],74.1% [at 9.25 µM]
CC(=O)c1ccc2c(c1)[C@H](NC(=O)c1ccc(F)c(Cl)c1)[C@H](O)C(C)(C)O2,inactive,inactive,,
CCCOC(c1cc2nccc(C(=O)O)c2[nH]1)c1ccccc1Cl (stereo not given),inactive,inactive,,
Cc1ncc(CCCN(C)C)cc1Nc1ncc2c(n1)-c1ccc(C(F)(F)F)cc1NC(=S)C2,0.0517 µM (active),0.0206 µM (active),,
CCOC(=O)[C@@H](N)Cc1ccc(-c2cc(O[C@H](c3ccc(Cl)cc3-n3ccc(C)n3)C(F)(F)F)nc(N)n2)cc1,8.33 µM (active),4.17 µM (active),,
CC1(C)CC[C@]2(C(=O)O[C@@H]3O[C@H](CO[C@@H]4O[C@H](CO)[C@@H](O)[C@H](O)[C@H]4O)[C@@H](O)[C@H](O[C@@H]4O[C@H](CO)[C@@H](O)[C@H](O)[C@H]4O)[C@H]3O)CC[C@]3(C)C(=CCC4[C@@]5(C)CC[C@H](O[C@@H]6OC[C@@H](O)[C@H](O)[C@H]6O)[C@@](C)(C(=O)O)C5CC[C@]43C)[C@@H]2C1 (stereo not given in full),,,83.1% [at 9.25 µM],108% [at 9.25 µM]
O=C(OCC1=C[C@@H](O)[C@@H]2C=CO[C@@H](O[C@@H]3O[C@H](CO)[C@@H](O)[C@H](O)[C@H]3O)[C@H]12)c1ccc(O)cc1,inactive,inactive,,
O=C(CCCCC1CCCCC1)N1CCC(c2cnc[nH]2)CC1,13 µM (active),8.2 µM (active),,
Cc1cc(CNC(=O)c2cc(C(=O)NCc3ccc(F)c(C)c3)ncn2)ccc1F,inactive,inactive,,
OCCc1ccc(O[C@@H]2O[C@H](CO)[C@@H](O)[C@H](O)[C@H]2O)c(O)c1,inactive,inactive,,
C/C=C/c1ccc(O[C@@H]2O[C@H](CO)[C@@H](O)[C@H](O)[C@H]2O)c(OC)c1,inactive,inactive,,
O=c1c2cccnc2n(-c2cccc([N+](=O)[O-])c2)c(=O)n1Cc1ccncc1,inactive,inactive,,
COc1ccc(/C=C/C(=O)O[C@@H]2[C@@H](O[C@@H]3O[C@H](CO)[C@@H](O)[C@H](O)[C@H]3O)[C@@H](O)[C@H](O[C@H]3C4C=CO[C@@H](O[C@@H]5O[C@H](CO)[C@@H](O)[C@H](O)[C@H]5O)C4[C@@]4(CO)O[C@@H]34)O[C@H]2C)cc1 (stereo not given in full),,,75.2% [at 9.25 µM],104% [at 9.25 µM]

SMILES,Potency [1],Potency [2],viability (% of control) [1],"viability, % of control [2]"
CC(=O)O[C@H]1C[C@@]2(C)[C@@H](C[C@@H](O)[C@H]3[C@@]4(C)CC[C@@H](O)[C@@H](C)[C@@H]4CC[C@@]32C)/C1=C(\CCC=C(C)C)C(=O)O,inactive,inactive,,
CN1CCC(c2c(O)cc(O)c3c(=O)cc(-c4ccccc4Cl)oc23)C(O)C1 (stereo not given),0.259 µM (active),0.206 µM (active),,
O=C(OC[C@@]1(O)CO[C@@H](O[C@H]2[C@H](Oc3ccc(O)cc3)O[C@H](CO)[C@@H](O)[C@@H]2O)[C@@H]1O)c1ccc(O)cc1,inactive,inactive,,
Cc1cc(-c2nc(C(=O)Nc3cn(C4CCOCC4)nc3C(N)=O)co2)ccn1,0.0461 µM (active),0.146 µM (active),,
COc1ccc(Cn2ccc3ccc(C(=O)NO)cc32)cc1,14.8 µM (active),20.6 µM (active) and 18.6 µM (active),,
C=C[C@H]1[C@H](O[C@@H]2O[C@H](CO)[C@@H](O)[C@H](O)[C@H]2O)OC=C2C(=O)N3Cc4c([nH]c5ccccc5c4=O)[C@@H]3C[C@H]21,inactive,inactive,,
C=C1C2(C)CC3C4(C)C=CC(=O)OC(C)(C)C4CCC3(C)C1(C(=O)OC)C(=O)C(C)(O)C2=O (stereo not given),inactive,0.224 µM (active),,
CC1=C(C(=O)O)/C(=C\CO[C@@H]2O[C@H](CO)[C@@H](O)[C@H](O)[C@H]2O)C(OC(=O)/C=C\c2ccc(O)cc2)C1 (stereo not given in full),inactive,inactive,,
O=C(NS(=O)(=O)c1ccc(Br)s1)c1ccc(Cl)cc1Cl,7.31 µM (active),9.2 µM (active),,
COC(=O)C1=CO[C@@H](O[C@@H]2O[C@H](CO)[C@@H](O)[C@H](O)[C@H]2O)[C@@H]2[C@@H](C)[C@@H](O)C[C@H]12,inactive,inactive,,
C=C1CCC[C@]2(C)CC[C@@H](C(=C)C(=O)O)[C@H](O)[C@@H]12,inactive,inactive,,
C=C[C@H]1[C@H](O[C@@H]2O[C@H](CO)[C@@H](O)[C@H](O)[C@H]2O)OC=C(C(=O)OC)[C@H]1C[C@@H]1c2cc(O)c(O)cc2CCN1C(C)=O,inactive,inactive,,
CC(C)(C)c1ccc(C(=O)Nc2cn3cc(-n4ccnc4)ccc3n2)cc1,1.84 µM (active),5.17 µM (active),,
CC(C)C(C#N)O[C@@H]1O[C@H](CO[C@@H]2O[C@@H](C)[C@H](O)[C@@H](O)[C@H]2O)[C@@H](O)[C@H](O)[C@H]1O (stereo not given in full),inactive,inactive,,
O=C1NC(=O)/C(=C\c2ccc3nccc(-c4ccncc4)c3c2)S1,0.13 µM (active),0.517 µM (active),,
CC(C)CC(=O)NCCn1cc(C(=O)O)c(=O)cc1C(O)c1ccccc1 (stereo not given),inactive,inactive,,
CC(C)CC1NC(=O)C2CC3(O)c4ccccc4NC3N2C1=O (stereo not given),inactive,inactive,,
Cc1cc(O)c(C(C)C)cc1O[C@@H]1O[C@H](CO)[C@@H](O)[C@H](O)[C@H]1O,inactive,inactive,,
C[C@@H]1O[C@@H](O[C@H]2[C@H](O)[C@@H](O)[C@H](OC3CCC4(C)C5CCC(C)(C(CO)OC6OC(CO)C(O)C(O)C6O)CC5=CCC4C3(C)C)O[C@@H]2CO)[C@H](O)[C@H](O)[C@H]1O (stereo not given in full),inactive,inactive,,
OCC1OC(Oc2cc(O)cc(/C=C/c3ccc(OC4OC(CO)C(O)C(O)C4O)cc3O)c2)C(O)C(O)C1O (stereo not given),inactive,inactive,,
CCOC(=O)c1cccc(CNc2ccc(N(C)C(=O)Nc3ccccc3)cc2)c1,18.4 µM (active),11.6 µM (active),,
CCCCC(=O)N(Cc1ccc(-c2ccccc2-c2nn[nH]n2)cc1)C(C(=O)O)C(C)C (stereo not given),inactive,inactive,,
COC(=O)C1=C[C@@H](O)[C@@H](O)[C@H](O[C@@H]2O[C@H](CO)[C@@H](O)[C@H](O)[C@H]2OC(=O)/C=C/c2ccccc2)C1,inactive,inactive,,
C/C=C(\C)C(=O)OCC1OC(OC2OC(COC(=O)/C(C)=C/C)C(OC3OC(CO)C(OC(=O)/C(C)=C/C)C(OC(=O)/C(C)=C/C)C3O)C(O)C2O)C(O)C(O)C1OC1OC(CO)C(OC(=O)/C(C)=C/C)C(OC(=O)/C(C)=C/C)C1O (stereo not given),,,65% [at 9.25 µM],58.7% [at 9.25 µM]
C=C1C(=O)O[C@@H]2C3C(=C(C)[C@@H](O)[C@@H](OC(=O)/C(=C/C)COC(C)=O)[C@@H]12)C(=O)[C@H]1O[C@@]31C (stereo not given in full),2.82 µM (active),3.55 µM (active),,
NS(=O)(=O)c1ccc(S(=O)(=O)Nc2cccc3c(Cl)c[nH]c23)cc1,0.235 µM (active),0.332 µM (active),,
CC(Sc1nc2c(cnn2-c2cccc(Cl)c2)c(=O)[nH]1)C(N)=O (stereo not given),inactive,inactive,,

# Reference: PubChem BioAssay (NCATS)
